About 83,000 compounds went through this panel and 20% of them were active in at least one assay; those are over-represented in the sample as a whole.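 Compound tested at a single concentration for 48 hours in 96-well plates; a percent growth value below 10 was scored as active.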 Calls of active or inactive are those of the source.
Assays:
Experiment in all cases: NCI-60 one-dose screen, 48 h (100 = growth as untreated, 0 = no growth, -100 = all killed)
Conditions in all cases: 10 µM unless noted
[1] = system: T-47D breast
[2] = system: BT-549 breast
[3] = system: MDA-MB-435 melanoma
[4] = system: SW-620 colon
[5] = system: MCF7 breast
[6] = system: HCT-116 colon
[7] = system: HCC-2998 colon
[8] = system: KM12 colon

Measured: growth

Cc1nc2sc(C(=O)Nc3ccccc3)c(N)c2cc1C(=O)c1ccc(C(F)(F)F)cc1
inactive: [1] 97.2% | [2] 100% | [3] 94.1% | [4] 99.5% | [5] 90.7% | [6] 76.8% | [7] 104% | [8] 108%

Cc1cc2cc3cc(C)c(N)cc3[n+](C)c2cc1N
active: [1] 8.77% | [2] 9.11% | [3] 9.46% | [4] 9.45% | [5] 8.32% | [6] 3.49% | [7] 9.7% | [8] 5.06%

O=C1c2ccccc2-c2c1c1c(NCCCO)nc3ccccc3c1n2Cc1ccccc1
active: [2] -37.7% | [5] -23.2% | [6] -57.3%
inactive: [1] 78.2% | [3] 18.2% | [4] 25.2% | [7] 26.1% | [8] 38.3%

CCCCCCCCOc1ccc(/C=N/Nc2cc(C)nc3ccc(Cl)cc23)cc1
active: [3] -19.8% | [4] -70.4% | [5] -69.7% | [6] -69.9% | [7] -58.6% | [8] -72.9%
inactive: [1] 56% | [2] 111%

COc1ccc(C(O)c2cc3c(N)c(C(=O)Nc4ccc(Cl)cc4)sc3nc2C)cc1 (stereo not drawn)
inactive: [1] 37.4% | [2] 66.4% | [4] 27.1% | [5] 16.6% | [6] 21.7% | [7] 23%
active: [3] -52.5% | [8] 9.89%

O=C(Nc1ccc(Nc2ncccn2)cc1)NC1C=c2ccccc2=CC1 (stereo not drawn)
inactive: [1] 100% | [2] 102% | [3] 113% | [4] 106% | [5] 97.9% | [6] 111% | [7] 106% | [8] 108%

c1ccc(N2N=C(c3cccc(Nc4ccncc4)c3)CC2c2ccc3c(c2)OCO3)cc1 (stereo not drawn)
inactive: [1] 48.5% | [2] 80% | [6] 63.3%
active: [3] -73.2% | [4] -53.6% | [5] 2.01% | [7] 0.363% | [8] 8.25%

N/C(=N\N=C\c1cc2ccccc2[nH]1)N/N=C/c1cc2ccccc2[nH]1
inactive: [1] 88.8% | [2] 98.7% | [3] 104% | [4] 101% | [5] 69.8% | [6] 86.8% | [7] 99.6% | [8] 97.6%

O=C(N/N=C/c1ccncc1)c1ccccc1Nc1cccc(C(F)(F)F)c1
inactive: [1] 58.2% | [2] 69.3% | [3] 112% | [4] 95.7% | [5] 104% | [6] 69.2% | [7] 77.8% | [8] 77.8%

O=c1nc2n(nc1/C=C/c1ccco1)CC(c1ccc(Cl)cc1)=NN2
inactive: [1] 49.7% | [2] 84.1% | [3] 110% | [4] 102% | [5] 22.2% | [6] 99% | [7] 110% | [8] 115%

CC(=O)c1c[nH]c2ccc(-c3ccnc(Nc4ccc(NC(=O)c5cccc(F)c5)c(CN5CCOCC5)c4)n3)cc12
active: [1] -5.6% | [2] -7.43% | [3] -6.37% | [4] 0.335% | [5] -0.0693% | [6] 2.26% | [7] 1.41% | [8] -7.43%

COc1ccc(/C=C/c2n[nH]c3ccc(N4CCOC4=O)cc23)cc1
inactive: [1] 17.6% | [2] 16.1% | [3] 44.4% | [7] 31.5%
active: [4] 1.51% | [5] 2.37% | [6] 8.08% | [8] 8.51%

C=C1C(=O)O[C@H]2[C@H]1CC/C(COC(=O)/C=C/c1c[nH]c3ccccc13)=C\CC[C@@]1(C)O[C@@H]21
active: [1] -68.3% | [2] -69.6% | [3] -88.5% | [4] -74.7% | [5] -40.1% | [6] -83.8% | [7] -88.1% | [8] -51.6%

CC[N+](CC)(CCCC(C)[N+]1(Cc2ccccc2)C(C)=CC=C1C)Cc1ccccc1 (stereo not drawn)
inactive: [1] 77.7% | [2] 82.9% | [3] 82.8% | [4] 89% | [5] 81% | [6] 47.6% | [7] 80.8% | [8] 81.7%

COc1ccc(Nc2nc(N)nc3c2CCc2occc2-3)cc1
inactive: [1] 83.4% | [2] 78.3% | [3] 105% | [4] 106% | [5] 78.7% | [6] 90% | [7] 108% | [8] 95.9%

Nc1cc(N)c2cccnc2c1O
active: [3] -83.9%
inactive: [1] 93.4% | [2] 90.3% | [4] 60% | [5] 46.3% | [6] 51.7% | [7] 77.1% | [8] 81.6%
